{
  "source": "PubChem BioAssay (Tox21)",
  "note": "Results filed as inconclusive are left out. Unmarked numbers belong to inactive results. Calls follow the shape of the dose curve; as a rule, active = well fitted curve in the direction sought with a large enough effect in the signal ratio in the repeat runs (not every such curve was filed as active); inconclusive = weak or mixed curves, or a change in a side signal; inactive = no such curve, though single readings can be large or run the other way; the % refers to the signal ratio. % is scaled to controls: 0 for no effect and ±100 for the full control effect.",
  "data": [
    {"experiment": "qHTS assay to identify small molecule agonists of the NFkB signaling pathway (AID 1159509)", "settings": "NFkB-bla ME-180 cells, beta-lactamase FRET ratio, 5 h; series mostly up to 61 µM; activation: at the top concentration", "excerpt": "National Center for Advancing Translational Sciences [NCATS]\nNIH Chemical Genomics Center [NCGC]\nU.S. Environmental Protection Agency [EPA]\nNational Institutes of Environmental Health Sciences [NIEHS]\nNational Toxicology Program [NTP]\nU.S. Food and Drug Administration [FDA]\nTranscription factors and their stimulated target gene expression play pivotal roles across many cellular processes including responses to environmental stimuli. Proper regulation of associated pathways is critical to maintain cell health and function. Constitutive activation of transcription factor pathways has been implicated in tumors as it may block cellular functions such as apoptosis and lead to invasion and metastasis. One important transcription factor that stimulates gene expression in response to cytokines, UV radiation, and other stimuli is nuclear factor-kappa B (NFkB). To measure activation of the NFkB pathway, the CellSensor NFkB-bla ME-180 cell line (Life Technologies, Carlsbad, CA) that stably expresses beta-lactamase reporter gene under the regulation of a NF-kB response element was used. This assay allows measurement of the NFkB pathway activity induced by compounds in a ME-180 cell line. This system quantitates NF-kB activity using a FRET-based assay system where beta-lactamase expression disrupts FRET, allowing for fluorescent measurement of activity. This cell line has been used to screen the Tox21 10K compound library and to identify compounds that induce the NFkB pathway activity.\nTox21 Assay Protocol Summary:\nNFkB-bla ME-180 cells were dispensed at 2,000 cells/6 uL of assay medium per well into black wall/clear-bottom 1536-well plates using a Multidrop Combi (ThermoFisher Scientific, Waltham, MA) dispenser. After the assay plates were incubated at 37 C and 5% CO2 for an overnight, 23 nL of compounds dissolved in DMSO, positive controls or DMSO only was transferred to the assay plate by a Pintool station (Kalypsys, San Diego, CA). The assay plates were incubated at 37 C and 5% CO2 for 5 hr. One uL of LiveBLAzer B/G FRET substrate (Life Technologies) was added using a Flying Reagent Dispenser (Aurora Discovery, San Diego, CA) and the plates were incubated at room temperature for 1.5 hr. Fluorescence intensity (405 nm excitation, 460 nm and 530 nm emissions) was measured using an Envision plate reader (PerkinElmer, Shelton, CT).", "values": [
      {"compound": "O=C(O)CCSSCCC(=O)O", "activation": "0.608% [at 78.8 µM]"},
      {"compound": "NC(CO)C(=O)NNCc1ccc(O)c(O)c1O", "note": "(stereo not given)", "activation": "-0.759%"},
      {"compound": "C=CC(OCC)OCC", "activation": "-0.0656%"},
      {"compound": "Oc1ccccc1-c1nnco1", "activation": "-0.264%"},
      {"compound": "CC(CO)c1ccccc1", "note": "(stereo not given)", "activation": "-0.0143%"},
      {"compound": "CCCCCOC(=O)CCC", "activation": "-0.0143%"},
      {"compound": "CCn1ccc(NS(=O)(=O)c2ccc(N)cc2)nc1=O", "activation": "0.0772%"},
      {"compound": "CC(C)CC(C)CC(C)CC(C)COC(=O)c1ccccc1C(=O)OCC(C)CC(C)CC(C)CC(C)C", "note": "(stereo not given)", "activation": "-0.471%"},
      {"compound": "CCCCCCCCCCCCCC", "activation": "-0.23%"},
      {"compound": "CC(=O)Nc1ccc(S(=O)(=O)Cl)cc1", "activation": "0.0295%"},
      {"compound": "CCOC(=O)[C@H](CCc1ccccc1)N[C@@H](C)C(=O)N1C(=O)N(C)C[C@H]1C(=O)O", "activation": "-0.0801%"},
      {"compound": "Nc1ccc2cc(S(=O)(=O)O)cc(O)c2c1", "activation": "0.864%"},
      {"compound": "NS(=O)(=O)c1ccc(NC(=O)CCC(=O)O)cc1", "activation": "-0.0193%"},
      {"compound": "C=CCCCCCCCCCCCC", "activation": "0.0267%"},
      {"compound": "CNS(=O)(=O)CCc1ccc2[nH]cc(C3CCN(C)CC3)c2c1", "activation": "-0.111%"},
      {"compound": "Cc1cc2cc3c(C)cc(=O)oc3c(C)c2o1", "activation": "-0.0102%"},
      {"compound": "CC(C)C(=O)OCc1cccc(OC(=O)[C@@H]2N3C(=O)[C@@H](NC(=O)Cc4ccccc4)[C@H]3SC2(C)C)c1", "activation": "-0.0316%"},
      {"compound": "O=C(Nc1ccc(Cl)c(Cl)c1)C1CC1", "activation": "-0.241%"},
      {"compound": "CCCC(=O)C(C)=O", "activation": "0.0111%"},
      {"compound": "C[C@H](N)[C@H](O)c1cccc(O)c1", "activation": "-0.472%"},
      {"compound": "COCCOC(=O)C1=C(C)NC(C)=C(C(=O)OC(C)C)C1c1cccc([N+](=O)[O-])c1", "note": "(stereo not given)", "activation": "-0.346%"},
      {"compound": "C=C1CC/C=C(\\C)CC[C@@H]2[C@@H]1CC2(C)C", "activation": "-0.598%"},
      {"compound": "O=C(CS(=O)Cc1ccco1)NC/C=C\\COc1cc(CN2CCCCC2)ccn1", "note": "(stereo not given)", "activation": "-0.29%"},
      {"compound": "O=P(O)(O)OP(=O)(O)O", "activation": "-0.0394%"},
      {"compound": "COc1cc2c(cc1OC)[C@@H]1CC(=O)[C@@H](CC(C)C)CN1CC2", "activation": "0.398%"},
      {"compound": "CCCCN", "activation": "-0.433%"},
      {"compound": "Cc1ccc(C=O)cc1C", "activation": "-0.362%"},
      {"compound": "CCN1CCc2nc(N)oc2CC1", "activation": "-0.439%"},
      {"compound": "CC(C)(C)OC(=O)c1ccc(O)cc1", "activation": "-0.389%"},
      {"compound": "Nc1ccc(S(=O)(=O)Nc2ccc(Cl)nn2)cc1", "activation": "0.0134%"},
      {"compound": "N[C@@H](CCC(=O)N[C@@H](CS)C(=O)NCC(=O)O)C(=O)O", "activation": "-0.349% [at 28.5 µM]"},
      {"compound": "CC1(CO)CN(c2ccccc2)NC1=O", "note": "(stereo not given)", "activation": "-0.0571%"},
      {"compound": "COCCc1ccc(OCC2CO2)cc1", "note": "(stereo not given)", "activation": "0.174%"},
      {"compound": "O=C(/N=N/C(=O)OCc1ccccc1)OCc1ccccc1", "activation": "0.222%"},
      {"compound": "COCCOCCOCCOCCO", "activation": "0.0131%"},
      {"compound": "CCOc1cc([N+](=O)[O-])c(OCC)cc1N1CCOCC1", "activation": "-0.0169%"},
      {"compound": "c1ccc2nccnc2c1", "activation": "-0.58% [at 78.8 µM]"},
      {"compound": "CCCCCCCCC(=O)Cl", "activation": "0.402% [at 78.8 µM]"},
      {"compound": "CC(C)CCCCOC(=O)c1ccccc1C(=O)OCCCCC(C)C", "activation": "1.74%"},
      {"compound": "Nc1cccc(O)c1", "activation": "-0.164% [at 78.8 µM]"}
    ]}
  ]
}
